Source: the supplement of paper PMC6555819

Columns and labels:
Assay in all cases: PBM binding z-score (relative to random genomic background probes); higher = stronger binding; sequences stand for … in GC…GCGATTGACAGCGTAGAATGAAGG
[1] = test system: FXR:RXRa (NR concentration 270 nM, RXRa partner concentration 90 nM)
How it was run: (§1)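 For binding z-scores, the reference was random background probes on custom Agilent 4×180K protein-binding microarrays. These arrays were incubated 1 h with ligand-free nuclear receptor dimers in PBS pH 7.4, 2% milk, 0.02% Triton X-100, 1 mM DTT, 0.2 mg/mL BSA and 0.4 mg/ml salmon testes DNA. Fluorescence was scanned after antibody detection of each partner (one per run) and regression-normalized.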

[2] = test system: LXRa:RXRa (NR concentration 270 nM, RXRa partner concentration 90 nM)
How it was run: as §1

[3] = test system: LXRa homodimer (NR concentration 270 nM)
How it was run: as §1

[4] = test system: LXRb:RXRa (NR concentration 270 nM, RXRa partner concentration 90 nM)
How it was run: as §1

[5] = test system: LXRb homodimer (NR concentration 270 nM)
How it was run: as §1

[6] = test system: PPARa:RXRa (NR concentration 270 nM, RXRa partner concentration 90 nM)
How it was run: as §1

[7] = test system: PPARg:RXRa (NR concentration 180 nM, RXRa partner concentration 90 nM)
How it was run: as §1

[8] = test system: PPARg:RXRa 270nM:90nM, anti-RXR (NR concentration 270 nM, RXRa partner concentration 90 nM)
How it was run: as §1

[9] = test system: PPARg:RXRa 30nM:10nM, anti-RXR (NR concentration 30 nM, RXRa partner concentration 10 nM)
How it was run: as §1

[10] = test system: PPARg:RXRa 90nM:30nM, anti-RXR (NR concentration 90 nM, RXRa partner concentration 30 nM)
How it was run: as §1

[11] = test system: PPARg:RXRa DBDmut IVT, anti-RXR (DBD mutation: RXRa K156A/R161A, NR concentration 270 nM, RXRa partner concentration 90 nM)
How it was run: as §1

[12] = test system: PPARg:RXRa IVT, anti-PPARg (NR concentration 270 nM, RXRa partner concentration 90 nM)
How it was run: as §1

[13] = test system: PPARg DBDmut:RXRa IVT, anti-PPARg (DBD mutation: PPARg1 K132A/R137A, NR concentration 270 nM, RXRa partner concentration 90 nM)
How it was run: as §1

[14] = test system: PPARg DBDmut IVT, anti-PPARg (DBD mutation: PPARg1 K132A/R137A, NR concentration 270 nM)
How it was run: as §1

[15] = test system: PPARg homodimer (NR concentration 180 nM)
How it was run: as §1

[16] = test system: PXR:RXRa (NR concentration 270 nM, RXRa partner concentration 90 nM)
How it was run: as §1

[17] = test system: PXR homodimer (NR concentration 270 nM)
How it was run: as §1

[18] = test system: RARa:RXR (NR concentration 270 nM, RXRa partner concentration 90 nM)
How it was run: as §1

[19] = test system: RARa homodimer (NR concentration 270 nM)
How it was run: as §1

[20] = test system: RARb:RXRa (NR concentration 270 nM, RXRa partner concentration 90 nM)
How it was run: as §1

Sequence: GCTGCTAGGTCAGGTTGGTCAGCTCACGGGTACG
- PBM binding z-score [1]: 1.27
- PBM binding z-score [2]: 0.883
- PBM binding z-score [3]: -0.243
- PBM binding z-score [4]: 0.696
- PBM binding z-score [5]: -0.186
- PBM binding z-score [6]: 1.57
- PBM binding z-score [7]: 0.553
- PBM binding z-score [8]: 0.724
- PBM binding z-score [9]: -0.171
- PBM binding z-score [10]: 0.333
- PBM binding z-score [11]: 3.01
- PBM binding z-score [12]: 2.19
- PBM binding z-score [13]: -0.391
- PBM binding z-score [14]: -0.956
- PBM binding z-score [15]: 0.943
- PBM binding z-score [16]: 0.37
- PBM binding z-score [17]: 0.00075
- PBM binding z-score [18]: 0.901
- PBM binding z-score [19]: 0.262
- PBM binding z-score [20]: 3.26

Sequence: CGTACTGGGCCAAAAAGGTCATTGATGCCGATAA
- PBM binding z-score [1]: 3.72
- PBM binding z-score [2]: 4.43
- PBM binding z-score [3]: 2.93
- PBM binding z-score [4]: 4.25
- PBM binding z-score [5]: 0.293
- PBM binding z-score [6]: 4.69
- PBM binding z-score [7]: 3.65
- PBM binding z-score [8]: 4.22
- PBM binding z-score [9]: 1.71
- PBM binding z-score [10]: 3.72
- PBM binding z-score [11]: 4.13
- PBM binding z-score [12]: 3.76
- PBM binding z-score [13]: -0.0861
- PBM binding z-score [14]: -0.32
- PBM binding z-score [15]: 3.08
- PBM binding z-score [16]: 4.6
- PBM binding z-score [17]: 3.5
- PBM binding z-score [18]: 4.94
- PBM binding z-score [19]: 1.6
- PBM binding z-score [20]: 3.87

Sequence: ACTCGGAGGACAAAAGTCAGAGCTACGCCAGTGA
- PBM binding z-score [1]: -0.293
- PBM binding z-score [2]: -0.245
- PBM binding z-score [3]: -0.424
- PBM binding z-score [4]: -0.518
- PBM binding z-score [5]: -0.302
- PBM binding z-score [6]: 0.347
- PBM binding z-score [7]: 1.41
- PBM binding z-score [8]: 2.68
- PBM binding z-score [9]: 0.796
- PBM binding z-score [10]: 2.08
- PBM binding z-score [11]: 0.176
- PBM binding z-score [12]: -0.114
- PBM binding z-score [13]: -1.08
- PBM binding z-score [14]: -0.828
- PBM binding z-score [15]: 0.0197
- PBM binding z-score [16]: -0.626
- PBM binding z-score [17]: -0.332
- PBM binding z-score [18]: -0.564
- PBM binding z-score [19]: -0.279
- PBM binding z-score [20]: 0.928

Sequence: CCGAGTAGGTTCTGGGGCATTCAGGCAACGGTGA
- PBM binding z-score [1]: -0.196
- PBM binding z-score [2]: -0.351
- PBM binding z-score [3]: -0.153
- PBM binding z-score [4]: -0.391
- PBM binding z-score [5]: -0.906
- PBM binding z-score [6]: 0.158
- PBM binding z-score [7]: -0.108
- PBM binding z-score [8]: 0.645
- PBM binding z-score [9]: -0.76
- PBM binding z-score [10]: 0.156
- PBM binding z-score [11]: 1.08
- PBM binding z-score [12]: 1.69
- PBM binding z-score [13]: -1.23
- PBM binding z-score [14]: -1.34
- PBM binding z-score [15]: 0.223
- PBM binding z-score [16]: -0.868
- PBM binding z-score [17]: -0.237
- PBM binding z-score [18]: -0.69
- PBM binding z-score [19]: -0.226
- PBM binding z-score [20]: 0.00361

Sequence: TTACCAAGGTGAAAGGTGGTTGATGCACGCCTTG
- PBM binding z-score [1]: 0.879
- PBM binding z-score [2]: 0.449
- PBM binding z-score [3]: -0.508
- PBM binding z-score [4]: 0.171
- PBM binding z-score [5]: -0.366
- PBM binding z-score [6]: 2.81
- PBM binding z-score [7]: 4.38
- PBM binding z-score [8]: 5.35
- PBM binding z-score [9]: 3.06
- PBM binding z-score [10]: 4.85
- PBM binding z-score [11]: 3.12
- PBM binding z-score [12]: 3.55
- PBM binding z-score [13]: -0.573
- PBM binding z-score [14]: -0.258
- PBM binding z-score [15]: 0.847
- PBM binding z-score [16]: 0.419
- PBM binding z-score [17]: -0.541
- PBM binding z-score [18]: 1.35
- PBM binding z-score [19]: 0.211
- PBM binding z-score [20]: 1.5

Sequence: TCTGTTAGGTCAGTTGGTCAGCTAACGAGCTGCC
- PBM binding z-score [1]: 2.18
- PBM binding z-score [2]: 1.74
- PBM binding z-score [3]: 0.264
- PBM binding z-score [4]: 1.37
- PBM binding z-score [5]: 2.71
- PBM binding z-score [6]: 1.99
- PBM binding z-score [7]: 0.27
- PBM binding z-score [8]: 2.47
- PBM binding z-score [9]: 3.02
- PBM binding z-score [10]: 2.76
- PBM binding z-score [11]: 2.15
- PBM binding z-score [12]: 3.2
- PBM binding z-score [13]: 2.86
- PBM binding z-score [14]: 2.08
- PBM binding z-score [15]: 1.91
- PBM binding z-score [16]: 0.988
- PBM binding z-score [17]: 0.313
- PBM binding z-score [18]: 1.29
- PBM binding z-score [19]: 0.814
- PBM binding z-score [20]: 3.71

Sequence: AGTCAACGTTCATCTAGGTAACGTAAGATATGCT
- PBM binding z-score [1]: -0.27
- PBM binding z-score [2]: -0.156
- PBM binding z-score [3]: -0.154
- PBM binding z-score [4]: -0.204
- PBM binding z-score [5]: -0.325
- PBM binding z-score [6]: 0.365
- PBM binding z-score [7]: 0.767
- PBM binding z-score [8]: 0.288
- PBM binding z-score [9]: 0.292
- PBM binding z-score [10]: 0.234
- PBM binding z-score [11]: 0.5
- PBM binding z-score [12]: 1.94
- PBM binding z-score [13]: 0.919
- PBM binding z-score [14]: 0.334
- PBM binding z-score [15]: 0.649
- PBM binding z-score [16]: -0.212
- PBM binding z-score [17]: -0.489
- PBM binding z-score [18]: 0.244
- PBM binding z-score [19]: -0.0246
- PBM binding z-score [20]: 0.796

Sequence: CAAACTAGGTCAAGTTCAAAGTCGGTTTGTGCCA
- PBM binding z-score [1]: 5.99
- PBM binding z-score [2]: 4.84
- PBM binding z-score [3]: 4.22
- PBM binding z-score [4]: 3.64
- PBM binding z-score [5]: 1.37
- PBM binding z-score [6]: 5.81
- PBM binding z-score [7]: 8.91
- PBM binding z-score [8]: 7.48
- PBM binding z-score [9]: 5.88
- PBM binding z-score [10]: 7.46
- PBM binding z-score [11]: 8.65
- PBM binding z-score [12]: 8.81
- PBM binding z-score [13]: 3.54
- PBM binding z-score [14]: 4.23
- PBM binding z-score [15]: 3.54
- PBM binding z-score [16]: 5.1
- PBM binding z-score [17]: 6.98
- PBM binding z-score [18]: 3.97
- PBM binding z-score [19]: 1.55
- PBM binding z-score [20]: 4.88

Sequence: GGCACGAGGGCAAAGTTGATAGCATCTGTCGACG
- PBM binding z-score [1]: 1.44
- PBM binding z-score [2]: 1.01
- PBM binding z-score [3]: -0.378
- PBM binding z-score [4]: 0.776
- PBM binding z-score [5]: -0.874
- PBM binding z-score [6]: 3.29
- PBM binding z-score [7]: 6.13
- PBM binding z-score [8]: 6.24
- PBM binding z-score [9]: 4.26
- PBM binding z-score [10]: 6.86
- PBM binding z-score [11]: 2.51
- PBM binding z-score [12]: 2.98
- PBM binding z-score [13]: -0.61
- PBM binding z-score [14]: -0.775
- PBM binding z-score [15]: 0.977
- PBM binding z-score [16]: 1.11
- PBM binding z-score [17]: 0.289
- PBM binding z-score [18]: 1.56
- PBM binding z-score [19]: -0.644
- PBM binding z-score [20]: 2.54
